{"source": "PubChem BioAssay AID488969", "about": "(Vanderbilt High Throughput Screening Facility, 2010)", "note": "The full ranking holds about 110,000 compounds; the median of “z-score” is about -0.1, and the highest 2% start at about 2. This excerpt belongs to a sample that is enriched for the highest values. Calls of active or inactive are those of the source.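 Rule for the calls: active = z-score in the third read window above 3 or below -3; inactive = the rest.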", "data": [{"target": "Metabotropic glutamate receptor 8 (Rattus norvegicus) (UniProt P70579)", "sequence (P70579 whole entry, looked up)": "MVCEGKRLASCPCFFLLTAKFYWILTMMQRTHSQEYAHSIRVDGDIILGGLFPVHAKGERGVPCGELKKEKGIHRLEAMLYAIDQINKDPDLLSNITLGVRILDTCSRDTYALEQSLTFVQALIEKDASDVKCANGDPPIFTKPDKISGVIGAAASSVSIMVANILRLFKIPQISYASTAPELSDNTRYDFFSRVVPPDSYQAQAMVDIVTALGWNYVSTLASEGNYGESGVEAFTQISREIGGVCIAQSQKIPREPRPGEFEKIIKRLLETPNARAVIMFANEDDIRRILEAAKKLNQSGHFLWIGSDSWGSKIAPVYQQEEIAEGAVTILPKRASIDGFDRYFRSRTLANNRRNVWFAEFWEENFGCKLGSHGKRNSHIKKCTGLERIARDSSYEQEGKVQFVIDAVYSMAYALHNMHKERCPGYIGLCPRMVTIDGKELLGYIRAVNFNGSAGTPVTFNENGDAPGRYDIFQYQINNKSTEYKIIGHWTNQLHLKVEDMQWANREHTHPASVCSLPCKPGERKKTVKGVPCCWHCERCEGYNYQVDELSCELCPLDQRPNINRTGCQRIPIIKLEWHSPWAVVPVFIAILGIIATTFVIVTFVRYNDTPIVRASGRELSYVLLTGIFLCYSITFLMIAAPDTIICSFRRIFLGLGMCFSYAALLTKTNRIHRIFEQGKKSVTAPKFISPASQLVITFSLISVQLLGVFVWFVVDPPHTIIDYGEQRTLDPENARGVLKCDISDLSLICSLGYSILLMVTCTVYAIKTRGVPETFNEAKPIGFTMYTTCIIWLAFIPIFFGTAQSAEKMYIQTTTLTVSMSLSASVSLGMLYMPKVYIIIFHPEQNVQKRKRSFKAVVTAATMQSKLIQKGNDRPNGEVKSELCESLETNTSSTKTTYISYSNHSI", "test": "rat mGluR8 modulators via GIRK flux, primary screen, cell-based, thallium flux, HTS (AID 488969)", "details": "HEK293 rat mGluR8, GIRK (G protein-gated inwardly rectifying potassium channel) thallium flux, FluoZin2; at 10 µM; stronger effect = higher value; submaximal glutamate (EC20) added with thallium", "values": [{"molecule": "CCSc1nnc(NC(=O)C(CC)(C(F)(F)F)C(F)(F)F)s1", "z-score": -0.322}, {"molecule": "N=c1c2c(-c3ccccc3)c(-c3ccccc3)n(Cc3ccco3)c2ncn1CCO", "z-score": 0.759}, {"molecule": "O=C(N/N=C/c1cccs1)c1cccs1", "z-score": 0.0886}, {"molecule": "CCCc1cc(=O)[nH]c(SCCOC(=O)c2ccccc2)n1", "z-score": -0.349}, {"molecule": "Cc1nc2ccccn2c1-c1nnco1", "z-score": 0.116}, {"molecule": "CCN(CC)C(=O)n1nc(C)c(CN2C(=O)c3ccccc3C2=O)c1C", "z-score": -0.151}, {"molecule": "Cc1nn(CC(=O)Nc2cccc(S(N)(=O)=O)c2)c(C)c1[N+](=O)[O-]", "z-score": -0.212}, {"molecule": "Cc1ccc(N=Cc2cc3c(cc2O)OC(N)=C(C#N)C3c2ccccc2)cc1", "note": "(stereo unspecified)", "z-score": "6.28 (active)"}, {"molecule": "CC(OC(=O)C1=COCCO1)C(=O)Nc1ccc(Oc2ccccc2)cc1", "note": "(stereo unspecified)", "z-score": 0.0205}, {"molecule": "CCCn1c(O)c(CN2CCCCC2)c(C)c(C#N)c1=O", "z-score": -0.183}, {"molecule": "S=c1[nH]nc(COc2ccccc2)n1/N=C/c1cccs1", "z-score": 0.649}, {"molecule": "COc1cc(C(=S)N2CCCC2)cc(Cl)c1O", "z-score": 2.62}, {"molecule": "CCOC(=O)Cc1csc(NC(=O)c2ccc(Br)s2)n1", "z-score": 1.08}, {"molecule": "CC(C)C(=O)Nc1ccnc(-c2cccnc2)n1", "z-score": -0.0191}, {"molecule": "Clc1cccc(-c2cc3nc4c(c(N5CCNCC5)n3n2)CCCC4)c1", "z-score": 2.71}, {"molecule": "CCc1nc(NCCCCCO)c2nnn(Cc3ccccc3F)c2n1", "z-score": -0.538}, {"molecule": "CN(C)Cc1nc2c(c(=O)[nH]1)C(C)(C)Cc1ccccc1-2", "z-score": 0.00689}, {"molecule": "Cc1csc(NC(=O)C2CCCN(S(=O)(=O)c3cnc[nH]3)C2)n1", "note": "(stereo unspecified)", "z-score": 0.36}, {"molecule": "O=C1NCCCC1C(=O)N/N=C/c1ccccc1", "note": "(stereo unspecified)", "z-score": 0.00752}, {"molecule": "Cc1ccc2nc(NC(=S)NC(=O)c3cccs3)sc2c1", "z-score": "4.64 (active)"}, {"molecule": "Cc1nn(-c2ccccc2)c(C)c1/C=N/n1c(-c2ccc(Cl)cc2)n[nH]c1=S", "z-score": 0.338}, {"molecule": "Cc1ccc(NC(=O)N2C(=O)C3(OCCO3)c3ccccc32)cc1", "z-score": -0.237}, {"molecule": "CCC(=O)OCCn1c(Br)nc2c1c(=O)[nH]c(=O)n2C", "z-score": -0.265}, {"molecule": "CCCC(=O)OCCNc1cc(SCCC(=O)OC)c2nonc2c1[N+](=O)[O-]", "z-score": -0.658}, {"molecule": "COc1ccc(NC(=O)Nc2ccc(C)cc2OC(F)F)cc1OC", "z-score": -0.0436}, {"molecule": "CCc1ccccc1N1C(=O)c2ccccc2S1(=O)=O", "z-score": -0.409}, {"molecule": "O=C(CCn1cccc1)NCc1ccc2c(c1)OCO2", "z-score": -0.423}, {"molecule": "Nc1ccc(C(=O)OCC(=O)NC2CCCc3ccccc32)cc1[N+](=O)[O-]", "note": "(stereo unspecified)", "z-score": -0.347}, {"molecule": "CCn1c(SCC(=O)N2CCC(C(N)=O)(N3CCCCC3)CC2)nnc1-c1ccccc1", "z-score": 2.65}, {"molecule": "O=C(Oc1ccccc1)c1cc2ccccc2o1", "z-score": 2.68}, {"molecule": "CCN1CCN(C(=O)C2CCN(C(=O)c3cc4sccc4n3CC)CC2)CC1", "z-score": 2.56}, {"molecule": "COc1cccc(C(c2nnnn2CCc2ccccc2)N2CCN(c3ccccc3)CC2)c1OC", "note": "(stereo unspecified)", "z-score": -0.689}, {"molecule": "CCc1ccc(N2CC(C(=O)Nc3ccc(C)c(S(=O)(=O)N4CCOCC4)c3)CC2=O)cc1", "note": "(stereo unspecified)", "z-score": 0.319}, {"molecule": "Cc1ccc(/C=N/NC(=S)NC(C)C)o1", "z-score": -0.11}, {"molecule": "CC1Cc2ccccc2N1C(=S)NC(=O)c1ccc(Cl)cc1Cl", "note": "(stereo unspecified)", "z-score": "13.5 (active)"}, {"molecule": "N#C/C(=C/c1ccc(OCc2ccccc2)cc1)C(=O)NC1CCCCC1", "z-score": 0.0182}, {"molecule": "Cc1csc(NC(=O)CSc2nnc(-c3cc(C)on3)o2)n1", "z-score": 0.301}, {"molecule": "O=C(NC(=S)Nc1ccc2c(c1)OCCO2)c1ccccc1", "z-score": 2.12}, {"molecule": "CCCCN(CCCC)C(=O)c1ccccc1NC(=O)CN1C(=O)c2ccccc2C1=O", "z-score": -0.366}, {"molecule": "O=C(Nc1ccc(Oc2ccc3ccccc3c2)cc1)c1ccco1", "z-score": 0.388}, {"molecule": "CC(=O)Nc1ccc(C(=O)N/N=C/c2cccnc2)cc1", "z-score": -0.709}, {"molecule": "COc1cc(NC(=O)c2ccc(COCC(F)(F)F)o2)cc(OC)c1OC", "z-score": 2.1}, {"molecule": "O=C(CSc1ncnc2sc3c(c12)CCCC3)N1CCC(c2noc3ccc(F)cc23)CC1", "z-score": 0.658}, {"molecule": "CC(=O)Nc1ccc(SCC(=O)c2cc(C)n(C)c2C)cc1", "z-score": -0.0734}, {"molecule": "COc1ccc(C)cc1NC(=O)Nc1ccc(Br)cn1", "z-score": 0.233}, {"molecule": "COc1cc(OC)cc(-n2nnnc2SCC(=O)N2CCCC2)c1", "z-score": 0.154}, {"molecule": "Cc1ccc(S(=O)(=O)/N=C(/NC(=S)Nc2ccccc2)c2ccccc2)cc1", "z-score": 0.34}, {"molecule": "Cc1sc2ncnc(N=Nc3c(O)[nH]c4ccccc34)c2c1C", "z-score": -0.0288}, {"molecule": "COc1cccc(-n2c(SCC(=O)NCCC3=CCCCC3)nc3n[nH]c(C)c3c2=N)c1", "z-score": "8.62 (active)"}, {"molecule": "COc1cc(/C=N/NC(=O)c2ccc([N+](=O)[O-])cc2Cl)cc(Br)c1O", "z-score": 0.0738}, {"molecule": "Cc1ccc(C(=O)NC(=S)/C=C2\\N(C)c3ccccc3C2(C)C)cc1", "z-score": 2.66}, {"molecule": "COc1ccc(NC(=O)CSc2nnc(Cc3cccn3C)n2-c2ccc(F)cc2)cc1OC", "z-score": -0.626}, {"molecule": "O=C(CSc1nc(C2CC2)nc2ccccc12)N1CCc2ccccc2C1", "z-score": -0.769}, {"molecule": "O=C(O/N=C\\c1ccc(N2CCCCC2)c([N+](=O)[O-])c1)c1cccc(Cl)c1", "z-score": -0.494}, {"molecule": "CC(Nc1nc(N2CCCCC2)nc2ccccc12)c1ccccc1", "note": "(stereo unspecified)", "z-score": -2.21}, {"molecule": "O=C(COc1ccc(F)cc1Br)N1CCc2ccccc21", "z-score": -0.0164}, {"molecule": "COc1ccccc1C(=O)NC(=S)N1CCCc2ccccc21", "z-score": -0.0293}, {"molecule": "CC(=O)Nc1nnc(-c2ccc3c(c2)CCCC3)o1", "z-score": 0.0154}, {"molecule": "O=C(CN1CCCCCCC1)N/N=C/c1ccc(F)c(F)c1", "z-score": -0.563}, {"molecule": "CCNC(=S)N/N=C/c1cc(C)ccc1C", "z-score": 2.43}, {"molecule": "Cc1occc1C(=O)Nc1ccccc1NC(=O)c1ccoc1C", "z-score": 0.13}, {"molecule": "O=C(NC(=S)Nc1ccc(NC(=O)c2ccco2)cc1)c1ccccc1", "z-score": -0.416}, {"molecule": "COc1ccccc1-n1c(CCn2nc(C)c(Br)c2C)n[nH]c1=S", "z-score": -0.472}, {"molecule": "COCCNC(=O)Cn1ncc2ccsc2c1=O", "z-score": 2.25}, {"molecule": "CCOC(=O)c1c(CSC(=N)N)n(-c2ccc(C)cc2)c2cc(Br)c(OC(C)=O)cc12", "z-score": 1.29}, {"molecule": "COc1cc(C(=O)OCCN2CCCCC2)ccc1O", "z-score": 0.0129}, {"molecule": "O=C(CN1C(=O)NC2(CCc3ccccc32)C1=O)Nc1ccc(N2CCOCC2)cc1", "note": "(stereo unspecified)", "z-score": -0.205}, {"molecule": "Clc1ccc(CNCCC2=CCCCC2)cc1", "z-score": 2.27}, {"molecule": "CCC(CC)c1nnc(NC(=O)c2ccc3ccccc3n2)s1", "z-score": "11.4 (active)"}, {"molecule": "COC(=O)Nc1sc(C(=O)N(C)C)c(C)c1C(=O)OC", "z-score": 0.175}, {"molecule": "COc1ccc(N2CCN(C(=S)Nc3cc(C)cc(C)c3)CC2)cc1", "z-score": 0.06}, {"molecule": "O=C(CNC(=O)c1ccccc1F)NCCOc1cccc(Cl)c1Cl", "z-score": -0.0129}, {"molecule": "CCCCCCn1ccc(=N)cc1", "z-score": 0.937}, {"molecule": "CC(NC(=O)c1ccc(-c2cc(C(F)(F)F)ccc2Cl)o1)c1ccccc1", "note": "(stereo unspecified)", "z-score": -0.132}, {"molecule": "O=C(/C=C(\\O)c1ccc(Cl)cc1)C(=O)NNC(=O)C(O)(c1ccccc1)c1ccccc1", "z-score": -0.125}, {"molecule": "N#C/C(=C\\c1ccc(-c2cccc(C(F)(F)F)c2)o1)C(=O)Nn1cnnc1", "z-score": -0.113}]}]}
